Screening results from PubChem.
Only a selection was taken, and hits are over-represented in it overall.
GluA2 TARP mod: modulators of GluA2-stargazin AMPA receptor complexes, primary screen, cell-based, membrane potential dye; Voltage-dependent calcium channel gamma-2 subunit (Mus musculus) + Glutamate receptor 2 …; HEK293 GluA2+stargazin, membrane potential dye (FDSS), glutamate EC50; hits were called plate by plate, in both directions; calls only at 30 µM; actives 3.5% (n = 40,000); AID 1259245, 2017;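 active = any of four per-well response measures lying three or more SD from its plate-wide compound average, in either direction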
Target sequence (O88602 whole entry, looked up): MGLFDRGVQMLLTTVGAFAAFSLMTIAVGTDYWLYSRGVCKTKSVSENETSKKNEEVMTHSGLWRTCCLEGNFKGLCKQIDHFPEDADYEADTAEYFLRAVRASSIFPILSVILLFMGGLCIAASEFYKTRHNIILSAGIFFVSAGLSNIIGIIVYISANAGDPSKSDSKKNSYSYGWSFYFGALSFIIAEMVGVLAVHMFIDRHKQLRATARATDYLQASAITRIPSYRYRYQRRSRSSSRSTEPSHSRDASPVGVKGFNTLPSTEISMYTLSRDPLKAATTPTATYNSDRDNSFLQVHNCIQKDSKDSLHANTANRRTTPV
Target sequence (P19491 whole entry, looked up): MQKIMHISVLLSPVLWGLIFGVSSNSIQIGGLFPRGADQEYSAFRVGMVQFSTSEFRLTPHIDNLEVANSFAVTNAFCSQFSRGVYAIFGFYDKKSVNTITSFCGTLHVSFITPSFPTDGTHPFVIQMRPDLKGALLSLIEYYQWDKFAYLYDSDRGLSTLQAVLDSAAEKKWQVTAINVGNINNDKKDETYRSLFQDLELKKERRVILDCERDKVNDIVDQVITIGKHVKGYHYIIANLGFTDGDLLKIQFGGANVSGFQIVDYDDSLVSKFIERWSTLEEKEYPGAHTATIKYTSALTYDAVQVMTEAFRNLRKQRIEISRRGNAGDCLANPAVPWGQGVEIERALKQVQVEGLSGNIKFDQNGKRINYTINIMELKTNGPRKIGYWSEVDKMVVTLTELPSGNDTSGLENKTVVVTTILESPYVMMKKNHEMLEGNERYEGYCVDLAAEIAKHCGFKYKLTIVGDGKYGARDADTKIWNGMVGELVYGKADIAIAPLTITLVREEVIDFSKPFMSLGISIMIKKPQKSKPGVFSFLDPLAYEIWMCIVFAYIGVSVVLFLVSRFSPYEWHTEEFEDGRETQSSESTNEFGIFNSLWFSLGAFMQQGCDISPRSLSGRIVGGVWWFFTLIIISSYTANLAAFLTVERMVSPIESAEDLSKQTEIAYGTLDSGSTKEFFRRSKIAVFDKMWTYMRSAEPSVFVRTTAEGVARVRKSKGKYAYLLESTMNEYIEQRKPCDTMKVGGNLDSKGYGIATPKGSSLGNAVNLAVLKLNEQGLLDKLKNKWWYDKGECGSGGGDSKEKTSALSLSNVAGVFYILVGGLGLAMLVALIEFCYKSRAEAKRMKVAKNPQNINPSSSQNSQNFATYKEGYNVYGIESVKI
GIRK2 activator: activators of NPY4-receptor-primed GIRK2 channels, summary, cell-based, HEK293, thallium flux | G protein-activated inward rectifier potassium channel 2 (Homo sapiens), P48051 | HEK293 GIRK2/NPY4 cells, thallium flux fluorescence | activation (% efficacy), % for hits at 37.5 µM | 34,000 tested, under 10 active;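 active = primary screen hit, no activity in plain HEK293 cells, and in GIRK2-only cells above 5% efficacy rising with concentration; inactive = the rest, including fluorescent compounds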;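 note: efficacy is normalized control-subtracted fluorescence 15 s after thallium addition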
The depositor's hits bear a star; i = inactive; nt = no result shown; + = active, no number.

SMILES | GluA2 TARP mod | GIRK2 activator
Cc1ccc(S(=O)(=O)N2CCN(CC(O)COc3ccc4ccccc4c3)CC2)cc1 (stereo not drawn) | i | nt
CCOc1ccc(Cl)cc1S(=O)(=O)N1CCCC(C)C1 (stereo not drawn) | + | nt
CC12CCC(C(=O)Nc3ccccc3-n3cccc3)(CC1=O)C2(C)C (stereo not drawn) | + | nt
COc1ccc(OCC(=O)Nc2ccc3c(c2)N(C(=O)C(C)(C)C)CC3)cc1 | i | i
CCn1nc(C(=O)Nc2nc3c(C(C)C)cccc3s2)cc1C | nt | i
COc1ccc(OC)c(NC(=O)NCCNc2nc(C)cc(N3CCCCC3)n2)c1 | i | i
O=C(N1CCNCC1)N1CCOCC1 | i | nt
COc1ccc(C)cc1NC(=O)c1ccc(=O)n(Cc2cc(C)ccc2C)c1 | i | i
Cc1nnsc1C(=O)N1CCN(c2ccc(-c3ccccn3)nn2)CC1 | i | i
CC1=C(C(=O)Nc2cccc(C(F)(F)F)c2)C(c2ccc(F)cc2)C2=C(CCCC2=O)N1 (stereo not drawn) | i | nt
Cc1ccc(C)c(S(=O)(=O)N2CCCOC2CNC(=O)C(=O)NCCCN2CCOCC2)c1 (stereo not drawn) | i | nt
COc1ccc(N2CCN(S(=O)(=O)CCNS(=O)(=O)c3ccccc3)CC2)cc1 | i | nt
Cc1cccc(Nc2ccc(N3CCN(C(=O)C(C)(C)C)CC3)nn2)n1 | nt | i
CCN(CC)S(=O)(=O)c1ccc(C(=O)Nc2nnc(-c3ccc(Br)s3)o2)cc1 | + | i
O=C(NCC1CCN(C(=O)COc2ccccc2)CC1)Nc1cccc(C(F)(F)F)c1 | + | i
Cc1c(C)n2c3c(=O)n(CC(N)=O)c(=O)n(C)c3nc2n1-c1ccc(Cl)cc1 | i | nt
COc1ccc(-n2nnnc2SC(C)C(=O)Nc2nccs2)cc1 (stereo not drawn) | + | nt
CC(C)CCN1C(=O)C(C)(C)COc2ccc(NC(=O)COc3ccccc3)cc21 | + | nt
CCOc1ccc2ccccc2c1C(=O)NCC1CCN(C(C)C)CC1 | nt | i
COc1cccc(S(=O)(=O)NCC(O)(c2ccccc2)C2CC2)c1 (stereo not drawn) | i | i
COc1ccc(C(=O)Nc2cc(C3CC3)nn2-c2nc(C(C)C)cc(=O)[nH]2)cc1OC | + | i
O=C(Cc1cc(-c2ccc(F)cc2F)on1)Nc1ccon1 | i | i
O=C(N1CCC(Cn2cccn2)CC1)C1(c2ccc(Cl)cc2)CCCC1 | + | i
COCCN1CCC(CNC(=O)C(=O)NCc2cccs2)CC1 | + | i
COc1cccc(-c2cc(CC(=O)Nc3ccc(C(N)=O)cc3)no2)c1 | i | i
SMILES | GluA2 TARP mod | GIRK2 activator
Cc1ccc(-c2nn(C)c(=O)c3ccccc23)cc1CNS(C)(=O)=O | i | nt
COc1cn(-c2ccc(F)cc2)nc1C(=O)Nc1cccc(NC(C)=O)c1 | i | i
CCOC(=O)c1sc(NC(=O)c2ccn(C)n2)cc1C | i | i
COc1ccc(CCC(=O)Nc2cccc(-n3c(C)nc4ccccc4c3=O)c2)cc1 | + | nt
COC(=O)c1ccc2occ(-c3oc4ccc(C(=O)OC)cc4c3O)c2c1 | + | i
COc1ccc2nc(-c3cccc(NS(=O)(=O)c4ccc(Cl)s4)c3)cn2n1 | nt | i
O=C(NCCOc1ccc(F)cc1)c1ccc([N+](=O)[O-])cc1 | i | i
O=C(Nc1nnc(Cc2cccs2)o1)C1CCCCC1 | i | i
Cc1c(Cl)cccc1S(=O)(=O)N1CCC(c2cccs2)CC1 | i | i
CCC(C)NC(=O)c1cc2cccc(OC)c2oc1=O (stereo not drawn) | i | i
O=C(Nc1ccccc1C(F)(F)F)c1ccc(=O)n(Cc2ccccc2F)c1 | + | i
Cc1cc(C)n(-c2nc3c(c(=O)n2CC(=O)NCc2ccco2)CCCC3)n1 | + | i
CSc1cccc(NC(=O)NCCNc2nc(C)cc(N(C)C)n2)c1 | i | i
CCC(=O)Nc1ccc(SCC(=O)NCCc2ccccc2)nn1 | nt | i
COc1ccc2sc(N(CCN3CCOCC3)C(=O)/C=C/c3cccs3)nc2c1 | i | i
Cc1c(C(=O)Nc2cccc(N3CCCC3=O)c2)cccc1[N+](=O)[O-] | + | i
CCOc1ccc2nc(NC(=O)c3ccn(CC)n3)sc2c1 | nt | i
COc1ccc(-n2nc3c(c2NC(=O)C(=O)N2CCCCC2)CS(=O)(=O)C3)cc1 | i | i
COc1ccc(C)c2sc(N(CCN3CCOCC3)C(=O)c3ccc(C)cc3)nc12 | i | nt
O=C(c1ccc(Cl)c(S(=O)(=O)N2CCOCC2)c1)N1CCc2ccccc21 | + | nt
CC(=O)Nc1ccc(S(=O)(=O)n2nc(C)c(C)c2C)cc1 | + | nt
CC(C)c1nnc(C2CCN(S(=O)(=O)c3cccnc3)CC2)o1 | i | i
COc1ccc(CCC(=O)Nc2ccc(N3CCCCC3=O)c(OC)c2)cc1 | i | i
COc1ccc(CCC(=O)N2CCC(c3ccsc3)CC2)cc1 | + | i
COc1ccc(-c2nnc3ccc(OCCNC(=O)NCc4ccccc4)nn23)cc1 | + | i
SMILES | GluA2 TARP mod | GIRK2 activator
Cc1nn(-c2ccc(C(=O)NCc3ccc(C(C)C)cc3)cn2)c(C)c1C | nt | i
O=C(Cn1cnc(-c2cccs2)cc1=O)NCc1ccccc1OC(F)(F)F | i | i
CCN(C1CCCCC1)S(=O)(=O)c1cc(C(C)C)c(C)cc1OC | + | nt
COc1cc(OC)cc(C2=NC3(CCCC3)N=C2SCC(=O)Nc2ccccc2)c1 | + | i
O=C(Nc1ccc([N+](=O)[O-])cc1)C1CCCN(c2ccc(-c3ccccc3)nn2)C1 (stereo not drawn) | i | i
COc1cc(-c2nnc(NC(=O)c3ccc(C(C)=O)cc3)o2)cc(OC)c1OC | + | nt
COc1cccc(-c2cc3ccc(OC(C)=O)cc3oc2=O)c1 | i | i
Fc1cccc(Cl)c1Cn1c(CN2CCCC2)nc2ccccc21 | + | i
Cc1cccc(NC2SC(=O)N(C(C)C)C2=O)c1 (stereo not drawn) | i | i
CCOC(=O)c1cccc(NC(=O)Cn2nc3c(cc2=O)CCCC3)c1 | i | nt
COc1cc(C(=O)Nc2nnc(-c3ccc(C)cc3C)o2)cc(OC)c1OC | i | nt
O=C(CCS(=O)(=O)c1ccccc1)Nc1ccc2c(c1)CN(C(=O)c1ccco1)CC2 | i | i
COC(=O)c1ccc2c(=O)n(Cc3ccc(C(=O)NCCCN4CCOCC4)cc3)c(=S)[nH]c2c1 | + | i
COc1ccc(OC)c(C(=O)/C=C/c2ccccc2Cl)c1 | + | nt
O=C(NC(c1ccccc1)c1ccccc1)N1CCC(c2cccs2)CC1 | i | i
O=S(=O)(Cc1ccc(Cl)cc1)NCC(c1ccco1)N1CCOCC1 (stereo not drawn) | + | i
COc1ccc2cc(CNc3ccc(C)cc3)c(=O)n(CC(=O)Nc3cc(C)ccc3C)c2c1 | i | i
